# Assay outcomes: PubChem BioAssay, National Center for Advancing Translational Sciences (NCATS)
# Pf growth 96h = inhibits malaria parasite growth, 96 h; P. falciparum luciferase reporter growth, 96 h; Potency, µM (titrated, usually from 28.7 µM), for the others: at the highest dose activity change, negative = inhibition, most hits filed as inhibitors; 320,000 tested, 6.9% active; note: potency is the fitted concentration of half-maximal effect
#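 P. falciparum expressing integrated firefly luciferase grown in erythrocytes (2% hematocrit, 0.05% parasitemia final) with compounds for 96 hours at 37 C, 5% CO2. Growth inhibition read as loss of luminescence after adding luciferase detection reagent.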
# HCMV inh = human cytomegalovirus inhibition; HFF cells, HCMV-luciferase reporter, 72 h; stronger effect = lower value; activity change, negative = inhibition, % at 57.5 µM; 410,000 tested, 4.5% active; AID 1259415; in the data active = activity change below about -60%; inconclusive = no clear call, values can overlap the other calls; inactive = above about -39%
#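 Human foreskin fibroblasts infected with luciferase-reporter HCMV at MOI 1 PFU/cell, compounds at two doses. Luciferase measured 72 h post infection; normalized to buffer-only basal and Salinomycin (10uM) controls.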
# Sm TGR block = blocks Schistosoma mansoni thioredoxin glutathione reductase; Q962Y6; purified TGR, DTNB reduction, TNB absorbance 405 nm; Potency, µM (titrated, usually from 114 µM), for the others: top-dose activity change, negative = inhibition, hits mostly inhibitors; 360,000 tested, 3% active; AID 485364; note: potency is the fitted concentration of half-maximal effect; nearly all actives have a fitted effect of over 60% in size
#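 First, TGR (20 nM dispensed) and NADPH were mixed with compound. Second, a 15 min room-temperature incubation followed. Third, further NADPH and then DTNB were added to start the reaction. Finally, TNB absorbance was monitored kinetically.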
# Giardia FBPA inh = Giardia lamblia aldolase inhibition | purified Giardia FBPA | Potency, µM (series often up to 59.6 µM), for inactives: at the top dose activity, negative = inhibition, actives largely listed as inhibitors | 290,000 tested, 0.71% active | AID 2451; note: potency is the fitted concentration of half-maximal effect; nearly all actives have a fitted effect of over 55% in size
# Target sequence (A8B2U2 whole entry, looked up): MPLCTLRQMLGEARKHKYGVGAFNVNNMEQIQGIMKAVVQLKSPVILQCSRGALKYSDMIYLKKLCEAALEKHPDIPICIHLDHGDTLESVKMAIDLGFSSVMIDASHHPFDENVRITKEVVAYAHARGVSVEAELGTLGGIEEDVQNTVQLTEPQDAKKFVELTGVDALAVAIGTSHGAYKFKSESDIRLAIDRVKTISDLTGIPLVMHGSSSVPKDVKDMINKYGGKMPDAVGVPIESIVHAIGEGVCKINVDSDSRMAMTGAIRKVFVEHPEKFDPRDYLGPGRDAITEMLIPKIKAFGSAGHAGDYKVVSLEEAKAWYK
#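 Giardia FBPA (40 nM reagent) was preincubated 10 min at RT with compound (up to 57.5 uM final), then substrate plus GAPDH/TPI/NAD/arsenate coupling system with diaphorase/resazurin was added; resorufin fluorescence (525/598 nm) was read after 20 min.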
# Pf growth 48h = inhibits P. falciparum growth in the first generation, 48 h; P. falciparum luciferase growth in erythrocytes, 48 h; Potency, µM (doses to about 28.7 µM), for inactives: at the top dose activity change, negative = inhibition, actives largely listed as inhibitors; 310,000 tested, 5.9% active; note: potency is the fitted concentration of half-maximal effect
#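 Luciferase-expressing P. falciparum in infected erythrocytes (2% hematocrit, 0.1% parasitemia final) in RPMI 1640/0.5% Albumax were exposed to compound for 48 hours at 37 C, 5% CO2; growth read as luminescence.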
# An asterisk follows results filed as active; ? = inconclusive; . = no result given; + = active, no number; [ ] = remark or other dose. Compounds with a hit are over-represented: about 14% of the library has one in this group of screens. Unless noted, calls come from the whole dose curve; as a rule, active = well fitted curve in the direction sought with a large enough effect; inconclusive = small, poorly fitted or top-dose-only effect, or another doubt; inactive = no such curve, though single readings can be large; an effect the other way counts as inactive or inconclusive. % is set by controls: 0 for no effect and ±100 for the full control effect.
SMILES,Pf growth 96h,HCMV inh,Sm TGR block,Giardia FBPA inh,Pf growth 48h
CCc1ccc(NC(=O)Cn2c3[n+](c4c(F)c(F)ccc42)CCCCC3)cc1,?,-19.9,-34.9%,-10.7%,3.7µM*
Cc1ccc(C(=O)N2CC(C)OC(C)C2)c(Cl)c1 (centres undefined),3.7µM*,23.4,1.9%,-2.8%,.
COC(=O)CN1CC(=O)c2ccccc2S1(=O)=O,.,.,.,25.4%,.
CC(=O)NC(NC(C)=O)c1cccc(OCc2ccccc2)c1,-0.5%,-68.0*,-2.2%,-0.3%,13.3%
Cc1ccc(Cl)cc1NC(=O)Nc1c(C)n(C)n(-c2ccccc2)c1=O,-14.7%,-39.1,-20.7%,-2.7%,-15.4%
COc1ccc2[nH]c(=O)c(CN(Cc3cccs3)S(=O)(=O)c3cccc4nsnc34)cc2c1,-6.8%,?,-7.5%,-23.8%,7.38µM*
CC(=O)c1ccc(NC(=O)N2CCN(c3cccc(Cl)c3)CC2)cc1,?,-8.1,-7.5%,-10.4%,4.65µM*
Oc1cccc2c(NC(=S)Nc3ccc(OC(F)F)cc3)cccc12,?,-98.8*,-11.0%,?,2.3%
O=C(Cc1ccccc1[N+](=O)[O-])NCCCN1CCOCC1,4.9%,-1.1,1.2%,11.0%,5.7%
CC1(C)OC(=O)C2=C(C[C@@H](CCC(F)(F)F)O[C@H]2c2ccc(F)cc2)O1,.,17.5,.,.,.
c1cncc(Nc2nc(-c3ccncc3)cs2)c1,.,12.0,-1.3%,4.4%,-7.6%
CN(Cc1ccccc1)C(=S)NC(=O)c1ccccc1,-14.1%,7.2,2.5%,-21.5%,-12.1%
CCN(CC(=O)Nc1ccc(OC)cc1)C(=O)c1ccc2c(=O)n3c(nc2c1)CCC3,?,0.0,-5.2%,.,?
C#Cc1ccc([C@@H]2C=C(C(=O)N3CCN(Cc4ccccc4)CC3)O[C@H](OCC)[C@H]2CCCO)cc1,6.57µM*,-16.3,?,2.0%,?
CCN(CC)S(=O)(=O)c1ccc(NC(=O)CC(NC(C)=O)c2ccccc2)cc1 (centres undefined),.,-81.2*,-2.0%,-0.1%,-20.0%
Cc1nnc(-c2ccc(Cl)cc2)[nH]c1=O,?,-31.2,7.5%,-12.6%,35.2%
CCCCCCN1CCN(C2CN(Cc3ccccc3)S(=O)(=O)C2)CC1 (centres undefined),.,-23.4,.,.,.
CCc1nnc(NS(=O)(=O)c2ccc(NCc3cc(Br)ccc3O)cc2)s1,37.8%,.,-6.5%,.,4.9%
CN(C)c1ccc(/C=C/c2ccc3ccccc3[n+]2C)cc1,?,-99.4*,1.1%,-9.2%,0.828µM*
CCN(CC(=O)Nc1ccc(NC(C)=O)cc1)C(=O)CCCc1nc2ccccc2s1,?,26.7,-2.6%,.,-23.2%
COc1ccccc1Nc1nc(-c2cccc(N3C(=O)c4ccccc4C3=O)c2)cs1,14.7µM*,-34.4,-3.2%,3.3%,6.5%
CC1CCN(c2cc(N3CCOCC3)c([N+](=O)[O-])cc2F)CC1,14.7µM*,-20.9,-11.9%,2.3%,?
O=C(Nc1cccc(F)c1)C1CCN(c2nc3ccccc3[nH]2)CC1,.,+,3.3%,.,.
CC1(C)Cc2c(sc3nc(SCC(=O)NCc4ccco4)n(-c4ccccc4)c(=O)c23)CS1,.,-31.3,-23.5%,-0.3%,-3.2%
CCN(CC(=O)Nc1ccc(OC)cc1)C(=O)Cc1ccsc1,-21.6%,-16.7,-3.4%,.,-15.6%
SMILES,Pf growth 96h,HCMV inh,Sm TGR block,Giardia FBPA inh,Pf growth 48h
CCNc1nc(NCC)n2c(SCC(=O)Nc3cccc(Cl)c3)nnc2n1,5.22µM*,.,-6.4%,.,11.7µM*
CC1=CC(C)(C)n2c(O)c(C3=NC(=S)NC3=O)c3cc(OC(=O)c4cccc5ccccc45)cc1c32,0.4%,-71.6*,8.7%,-1.9%[12.9 µM],-12.3%
COc1ccc(CNC(=O)C2(CC3CC(c4ccccc4)=NO3)CCN(C(=O)Cc3ccc(F)cc3)CC2)cc1 (centres undefined),.,-14.5,.,.,.
CC(=O)N1CCN(C2=Nc3cccc4cccc2c34)CC1,.,-3.3,11.3%[11.4 µM],3.97µM*,.
Clc1ccc2c(NNc3ccccc3Cl)ccnc2c1,?,9.2,-16.2%,-0.5%,?
CC1S/C(=N/N=C/c2ccco2)N(Cc2ccccc2)C1=O (centres undefined),-9.8%,-10.3,35.5µM*,-15.2%,-12.8%
Cc1onc(C(=O)N2CCC(Cc3ccccc3)CC2)c1[N+](=O)[O-],?,-90.8*,-3.5%,6.4%,?
COc1ccc(NC(=O)CSc2nnc(-c3cc(C)[nH]n3)n2N)cc1,?,-34.5,0.5%,.,-17.4%
NC[C@](O)(CS(=O)(=O)O)c1ccc(Cl)cc1,.,.,.,9.6%,.
Cc1ccc(NC(=O)N(C2CCCCC2)C(C)c2cccnc2)cc1C (centres undefined),-14.7%,-68.5*,-1.1%,0.1%,.
COc1ccc2c(c1)C(c1ccc(C)cc1)CC(=O)O2 (centres undefined),.,.,.,2.7%[89.2 µM],.
CCCCc1nnc(NC(=O)c2ccccc2OCc2c(C)noc2C)s1,0.928µM*,31.2,-2.7%,.,9.28µM*
COc1ccc(Nc2nccc(-c3ccc(C#N)cc3)n2)cc1,5.86µM*,-29.3,35.9%,-1.1%,-19.4%
COc1cc(C2Nc3ccc4ccccc4c3C3=C2C(=O)CC(C)(C)C3)ccc1OCC(=O)O (centres undefined),0.928µM*,11.9,-23.1%,-4.5%,?
COc1ccc(S(=O)(=O)N2CCOCC2)cc1NC(=O)CSc1nnc(N)s1,6.9%,-13.8,3.1%,.,-2.2%
CCc1ccc(C(C(=O)NC(C)(C)CC)N(Cc2ccco2)C(=O)Cn2nnc3ccccc32)cc1 (centres undefined),16.1%,0.0,-2.9%,4.4%,11.7µM*
CCc1ccc2[nH]c(=O)c(C(c3nnnn3CCOC)N3CCN(c4ccc(F)cc4)CC3)cc2c1 (centres undefined),-10.1%,62.9,50.1µM*,-27.8%,?
CC(=O)N(Cc1ccc(F)cc1)C1=C(NCCc2ccccc2)C(=O)c2ccccc2C1=O,0.0037µM*,-99.8*,?,?,.
Cc1ccc(C(=O)N2N=C(c3ccc(Br)cc3)CC2c2ccccc2O)cc1 (centres undefined),10.4µM*,-62.1*,-5.0%,6.4%,?
C#CCOC(=O)NC(/C=C/CCCC)c1ccccc1 (centres undefined),.,.,.,3.2%,.
COc1ccc(-n2cc3c(-c4cccc(Br)c4)nnc(C)c3n2)cc1,?,6.0,6.2%,0.4%,?
Cc1ccc(NCN2C(=O)c3ccccc3C2=O)c(C)n1,.,27.8,.,.,.
COc1cccc(NC(=O)CN2CCN(S(=O)(=O)c3ccc(F)cc3)CC2)c1,.,?,0.5%,1.1%,7.8%
O=C(/C=C/c1cccs1)Nc1ccc(Br)cn1,327.7%,-66.1*,-3.0%,2.4%,273.8%
CC(C)c1cc(C(=O)NCc2ccccc2)no1,.,68.6,11.3%,.,.
O=C(CNCC(=O)Nc1ccc(F)c(F)c1F)Nc1ccc(F)c(F)c1F,56.7%,-82.8*,3.9%,-10.3%,-0.7%
